Measured values published in PubChem BioAssay (EPA / NIEHS).
The source made the active and inactive calls. How the source made its calls: active means hit-call score of the fitted dose curve at least 0.9, where 1 is the maximum; inactive means score below 0.9.

test: CCTE_Harrill_HTTr_Apoptosis_PRF_DMEM_12hr: (Pilot) CCTE's 12-hour Apoptosis Assessment for the High-Throughput Transcriptomics (HTTr) Platform, in MCF-7 cells cultured in phenol red-free DMEM + 10% charcoal-stripped fetal bovine serum, Harrill Lab (AID 2283985)
Description: This is a cell-based assay that evaluates apoptosis using high content imaging to evaluate activation of caspase-3/7 using the CellEvent Caspase 3/7 Green detection reagent in 384-well format.One of seven assay components measured from the CCTE_Harrill_HTTr_Apoptosis assay. This was part of a pilot experiment. This is a cell-based assay that evaluates apoptosis in MCF-7 cells cultured in phenol red-free DMEM + 10% charcoal-stripped fetal bovine serum. High content imaging is used to evaluate activation of caspase-3/7 using the CellEvent Caspase 3/7 Green detection reagent. Measurements are taken at 12 hours after chemical dosing in 384-well format.The assay component endpoint CCTE_Harrill_HTTr_Apoptosis_PRF_DMEM_12hr was analyzed with bidirectional fitting relation to DMSO as the negative control and baseline of activity. Using a type of viability reporter, gain-of-signal activity can be used to evaluate activation of caspase-3/7 using the CellEvent Caspase 3/7 Green detection reagent to understand changes in apoptosis. To generalize the intended target to other relatable targets, this assay endpoint is annotated to cell cycle, where the subfamily is apoptosis.
Chemicals were tested in MCF7 cells in an eight point dilution series with a twelve hour exposure duration.

| SMILES | outcome | AC50 |
| --- | --- | --- |
| CC1(C)NC(=O)N(c2ccc([N+](=O)[O-])c(C(F)(F)F)c2)C1=O | inactive |  |
| Cc1nn(C)c(Oc2ccccc2)c1C=NOCc1ccc(C(=O)OC(C)(C)C)cc1 | inactive |  |
| CC(C)C(=O)Nc1ccc([N+](=O)[O-])c(C(F)(F)F)c1 | inactive |  |
| CC(C)CCCCCCc1ccc(O)cc1 |  | 61.8 µM (active) |
| CCCCc1oc2ccccc2c1C(=O)c1cc(I)c(OCCN(CC)CC)c(I)c1 | inactive |  |
| CCOC(=O)C(C)(C)Oc1ccc(Cl)cc1 | inactive |  |
| CCC(C)(C)C(=O)O[C@H]1C[C@@H](C)C=C2C=C[C@H](C)[C@H](CC[C@@H]3C[C@@H](O)CC(=O)O3)[C@H]21 | inactive |  |
| O=C(O)Cc1cc(I)c(Oc2cc(I)c(O)c(I)c2)c(I)c1 | inactive |  |
| CC(=O)O[C@]1(C(C)=O)CC[C@H]2[C@@H]3C=C(Cl)C4=CC(=O)[C@@H]5C[C@@H]5[C@]4(C)[C@H]3CC[C@@]21C | inactive |  |
| S=C([S-])NCCNC(=S)[S-].[Mn+2] | inactive |  |
| CCN(CC)CCOc1ccc(C(=C(Cl)c2ccccc2)c2ccccc2)cc1 |  | 81.6 µM (active) |
| CC[C@H](C)C(=O)O[C@H]1C[C@@H](C)C=C2C=C[C@H](C)[C@H](CC[C@@H]3C[C@@H](O)CC(=O)O3)[C@H]21 | inactive |  |
| Cc1oc(-c2ccccc2)nc1CCOc1ccc(C[C@H](Nc2ccccc2C(=O)c2ccccc2)C(=O)O)cc1 | inactive |  |
| CC(C)OC(=O)C(C)(C)Oc1ccc(C(=O)c2ccc(Cl)cc2)cc1 | inactive |  |
| CCC(=C(c1ccc(O)cc1)c1ccc(OCCN(C)C)cc1)c1ccccc1 |  | 80.6 µM (active) |
| Nc1nc(Cl)nc2c1ncn2[C@H]1C[C@H](O)[C@@H](CO)O1 | inactive |  |
| C[C@]12CC[C@@H]3c4ccc(O)cc4C[C@@H](CCCCCCCCCS(=O)CCCC(F)(F)C(F)(F)F)[C@H]3[C@@H]1CC[C@@H]2O (stereo partly specified) | inactive |  |
| C=CCOC(Cn1ccnc1)c1ccc(Cl)cc1Cl (stereo unspecified) | inactive |  |
| N[C@@H](Cc1cc(I)c(Oc2ccc(O)c(I)c2)c(I)c1)C(=O)O | inactive |  |
| Cc1c(C)c2c(c(C)c1O)CCC(C)(COc1ccc(CC3SC(=O)NC3=O)cc1)O2 (stereo unspecified) | inactive |  |
| CC(C)(c1ccc(O)cc1)c1ccc(O)cc1 | inactive |  |
